Screening data deposited in PubChem BioAssay by several laboratories.
PrPC surface inh: reduces human prion protein on the cell surface. P04156. cell surface PrPC, TR-FRET read-out. inhibition, % at 13.8 µM. actives 0.43% (n = 370,000). AID 720596; in the data active = inhibition above about 24%
TcdB inh: blocks C. difficile toxin B glycohydrolase activity. inhibition, % at 9.99 µM. actives 0.24% (n = 350,000). AID 652162. TcdB glycohydrolase enzymatic assay, plate reader; in the data active = inhibition above about 10%
VHR inh abs: blocks human VHR1 dual specificity phosphatase; P51452; recombinant VHR phosphatase, pNPP absorbance; inhibition, % at 13.3 µM; actives 0.52% (n = 290,000); AID 1654; in the data active = inhibition above about 50%
Hits are given with their value; ! = not active in a repeat. Only some compounds are listed: those with a hit (about 0.82% of all), similar ones and a draw of the others.

Screening CC[n+]1c(C)sc2sc3ccccc3c21 returned VHR inh abs inactive.
Screening Cc1ccc(S(=O)(=O)Nc2ccc3c(c2)C(=O)N([C@@H](C)CO)C[C@@H](C)[C@H](CN(C)C(=O)C2CCCCC2)OCCCC[C@@H](C)O3)cc1 returned TcdB inh inactive.
C[C@@H]1CCCCO[C@@H](CN(C)C)[C@H](C)CN([C@H](C)CO)C(=O)c2cc(NS(=O)(=O)c3ccc(F)cc3)ccc2O1 was read as TcdB inh inactive.
`O=C(O)c1ccc(N(Cc2ccccc2)S(=O)(=O)c2ccccc2)cc1` gave PrPC surface inh inactive, TcdB inh inactive and VHR inh abs 59!.
`Cc1ccc(-c2cc(-c3ccc(C)cc3)[n+](-c3ccc(C(=O)[O-])cc3)c(-c3ccc(C)cc3)c2)cc1` gave PrPC surface inh inactive and TcdB inh inactive.
CC(=O)Nc1ccc(NC(=O)c2cccc3ccccc23)cc1 was read as PrPC surface inh inactive, TcdB inh inactive and VHR inh abs 60.
COc1ccc2c3c([nH]c2c1)[C@H](CO)N(C)CC31CN(S(=O)(=O)c2cn(C)cn2)C1 was read as TcdB inh inactive.
`CN(CCC#N)C(=O)CSc1nnc(-c2ccco2)n1N` gave PrPC surface inh inactive, TcdB inh inactive and VHR inh abs 51.
Screening O=c1[nH]c(/C=C\c2cccs2)nc(O)c1[N+](=O)[O-] returned PrPC surface inh inactive, TcdB inh inactive and VHR inh abs inactive.
CO[C@H]1CN(C)C(=O)c2ccc(NC(=O)C3CCCC3)cc2OC[C@H](C)N(CCC(F)(F)F)C[C@H]1C was read as TcdB inh inactive.
c1ccc(-c2ccc3c(c2)NCCN3)cc1 was read as PrPC surface inh inactive, TcdB inh inactive and VHR inh abs 52.3.
Screening COc1ccc(C(=O)NC(CC(=O)O)c2cc([N+](=O)[O-])ccc2Cl)cc1 (configuration not stated) returned PrPC surface inh inactive, TcdB inh inactive and VHR inh abs inactive.
Screening OC[C@@H]1[C@H](c2ccc(/C=C/c3ccccc3)cc2)[C@H]2CN(Cc3cccnc3)CCCCN12 returned TcdB inh inactive.
`O=C(NC(=S)N1CCN(c2ccc(O)cc2)CC1)c1ccco1` gave PrPC surface inh inactive and TcdB inh inactive.
COc1ccc(C(=O)NCc2cnn(C)c2C)cc1OC1CCN(C(C)C)CC1 was read as PrPC surface inh inactive, TcdB inh inactive and VHR inh abs 53.5.
`CCCCCNC(=O)CCCCn1c(=O)[nH]c2cc(OCC)c(OCC)cc2c1=O` gave PrPC surface inh inactive and VHR inh abs 51.2.
For COCC#Cc1cnc2c(c1)C(=O)N([C@H](C)CO)C[C@H](C)[C@@H](CN(C)C(=O)CN1CCOCC1)O2 the results were TcdB inh inactive.
For CCC(C(=O)NC1CCCC1)N(C(=O)Cn1nnc(-c2ccc(C)o2)n1)c1ccccc1OC (configuration not stated) the results were PrPC surface inh inactive, TcdB inh inactive and VHR inh abs inactive.
`COc1cc(/C=C(\C#N)C(=O)N2CCCCC2)ccc1O` gave PrPC surface inh inactive, TcdB inh 14.3 and VHR inh abs inactive.
For COc1ccc(S(=O)(=O)N(C)C[C@@H]2OCCCC[C@H](C)Oc3ccc(NS(=O)(=O)c4ccc(C)cc4)cc3C(=O)N([C@H](C)CO)C[C@@H]2C)cc1 the results were TcdB inh inactive.
Screening COc1ccc(CN2CCC(n3nccc3NC(=O)c3ccc4c(c3)OCO4)CC2)cc1C returned PrPC surface inh inactive, TcdB inh inactive and VHR inh abs 52.5.
`CCOc1ccccc1Nc1nnc(SCC(=O)NC(=O)c2cccn2C)s1` gave PrPC surface inh inactive, TcdB inh inactive and VHR inh abs inactive.
For COc1ccccc1NC(=O)c1ccc(C)c(S(=O)(=O)N2CCCCC2)c1 the results were PrPC surface inh inactive, TcdB inh inactive and VHR inh abs 53.
Cc1cc2ccccc2n1CCNC(=O)C(C)C was read as PrPC surface inh inactive, TcdB inh inactive and VHR inh abs inactive.
`c1ccc(Cn2ncc3ccccc32)cc1` gave PrPC surface inh inactive, TcdB inh inactive and VHR inh abs inactive.
For O=C1NN(c2cccc(Br)c2)C(=O)/C1=C\c1ccc(N2CCOCC2)cc1 the results were VHR inh abs 53.
COc1ccc(CNC(=O)C(C)N2C(=O)NC(c3ccccc3)(c3ccccc3)C2=O)cc1 (configuration not stated) was read as PrPC surface inh inactive and TcdB inh inactive.
COc1ccc(CC(N)c2csc(NC(=O)Nc3ccccc3Oc3ccccc3)n2)cc1 (configuration not stated) was read as PrPC surface inh inactive and TcdB inh inactive.
`O=C(C[C@H]1C=C[C@@H](NC(=O)c2ccncc2)[C@H](CO)O1)NCc1ccncn1` gave TcdB inh inactive.
CO[C@H]1CN(C)C(=O)c2ccc(NC(=O)C3CC3)cc2OC[C@H](C)N(CC2CCCC2)C[C@H]1C was read as TcdB inh inactive.
Cc1nn(C(C)C(=O)N2CCCCC2)c(=O)c2c1sc1ccccc12 (configuration not stated) was read as PrPC surface inh inactive and VHR inh abs inactive.
CC1=C(C(=O)N2CCOCC2)C(c2ccc(OC(F)F)cc2)NC(=S)N1c1ccccc1 (configuration not stated) was read as PrPC surface inh inactive, TcdB inh inactive and VHR inh abs 53.2.
Cc1ccc(-c2cnc3c(c2)C(=O)N([C@@H](C)CO)C[C@H](C)[C@@H](CN(C)C(=O)c2ccc(F)cc2)O3)cc1 was read as TcdB inh inactive.
For CC(C)CC#Cc1cnc2c(c1)C(=O)N([C@H](C)CO)C[C@H](C)[C@H](CN(C)C(=O)c1cnccn1)O2 the results were TcdB inh inactive.
Cc1ccc(CSc2nc3nc(C)cc(C)c3c(=O)[nH]2)cc1 was read as PrPC surface inh inactive, TcdB inh 13.1 and VHR inh abs inactive.
Screening CCN(c1ccccc1C)S(=O)(=O)c1cc2c3c(c1)CCC(=O)N3CCC2 returned PrPC surface inh inactive, TcdB inh inactive and VHR inh abs inactive.
Screening C[n+]1cn(Cc2ccc(C#N)cc2)c2ccccc21 returned PrPC surface inh inactive, TcdB inh inactive and VHR inh abs 52.6.
`C[C@@H]1CN([C@H](C)CO)C(=O)c2cccc(NS(=O)(=O)c3cccs3)c2O[C@@H]1CN(C)CC1CCCCC1` gave TcdB inh inactive.
Screening CCCNC(=O)C[C@@H]1C[C@H]2c3cc(N(C)C)ccc3O[C@H]2[C@@H](CO)O1 returned TcdB inh inactive.
Screening COc1ccccc1NC(=O)N[C@@H]1C=C[C@H](CC(=O)N[C@@H](C)c2ccccc2)O[C@@H]1CO returned TcdB inh inactive.
Screening CC1CCN(CCCNC(=O)CN2CCN(Cc3ccc(Cl)cc3)C2=O)CC1 returned PrPC surface inh inactive, TcdB inh inactive and VHR inh abs inactive.
`Cc1noc(C)c1NC(=O)Nc1ccc2c(c1)C(=O)N([C@H](C)CO)C[C@H](C)[C@H](CN(C)C(=O)c1ccccc1)OCCCC[C@@H](C)O2` gave TcdB inh inactive.
For C=CCNc1n[nH]c(=S)s1 the results were PrPC surface inh inactive and TcdB inh 15.
Screening CCC(=O)Nc1ccc2c(c1)C(=O)N(C)[C@@H]1CC[C@H](CC(=O)N[C@@H](C)c3ccccc3)O[C@H]1CO2 returned TcdB inh inactive.
